Source: PubChem BioAssay (several laboratories)
Only some compounds are listed: those with a hit (about 1.5% of all), similar ones and a draw of the others.
CRFR2-BP antag: blocks CRF-induced signaling of the CRF-BP/CRF-R2 complex; HEK293 CRF-R2/CRF-BP, CRF-induced calcium fluorescence; inhibition, % at 11.8 µM; 350,000 compounds, 0.59% hits; AID 588475;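 active = inhibition of the ligand-induced calcium signal above about 50% at the single tested concentration, limit read from the data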
IDE act: activators of human insulin-degrading enzyme in cells; activation, % at 5.96 µM; HEK cells, FAbeta-B cleavage, fluorescence polarization; 0% vehicle, 100% cell-free pure enzyme wells; AID 493087; P14735; 340,000 compounds, 0.073% hits;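 active = activation above the mean of all tested compounds plus 3 SD, set per screening campaign, cut at about 17% in these data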
Target sequence (P14735 whole entry, looked up): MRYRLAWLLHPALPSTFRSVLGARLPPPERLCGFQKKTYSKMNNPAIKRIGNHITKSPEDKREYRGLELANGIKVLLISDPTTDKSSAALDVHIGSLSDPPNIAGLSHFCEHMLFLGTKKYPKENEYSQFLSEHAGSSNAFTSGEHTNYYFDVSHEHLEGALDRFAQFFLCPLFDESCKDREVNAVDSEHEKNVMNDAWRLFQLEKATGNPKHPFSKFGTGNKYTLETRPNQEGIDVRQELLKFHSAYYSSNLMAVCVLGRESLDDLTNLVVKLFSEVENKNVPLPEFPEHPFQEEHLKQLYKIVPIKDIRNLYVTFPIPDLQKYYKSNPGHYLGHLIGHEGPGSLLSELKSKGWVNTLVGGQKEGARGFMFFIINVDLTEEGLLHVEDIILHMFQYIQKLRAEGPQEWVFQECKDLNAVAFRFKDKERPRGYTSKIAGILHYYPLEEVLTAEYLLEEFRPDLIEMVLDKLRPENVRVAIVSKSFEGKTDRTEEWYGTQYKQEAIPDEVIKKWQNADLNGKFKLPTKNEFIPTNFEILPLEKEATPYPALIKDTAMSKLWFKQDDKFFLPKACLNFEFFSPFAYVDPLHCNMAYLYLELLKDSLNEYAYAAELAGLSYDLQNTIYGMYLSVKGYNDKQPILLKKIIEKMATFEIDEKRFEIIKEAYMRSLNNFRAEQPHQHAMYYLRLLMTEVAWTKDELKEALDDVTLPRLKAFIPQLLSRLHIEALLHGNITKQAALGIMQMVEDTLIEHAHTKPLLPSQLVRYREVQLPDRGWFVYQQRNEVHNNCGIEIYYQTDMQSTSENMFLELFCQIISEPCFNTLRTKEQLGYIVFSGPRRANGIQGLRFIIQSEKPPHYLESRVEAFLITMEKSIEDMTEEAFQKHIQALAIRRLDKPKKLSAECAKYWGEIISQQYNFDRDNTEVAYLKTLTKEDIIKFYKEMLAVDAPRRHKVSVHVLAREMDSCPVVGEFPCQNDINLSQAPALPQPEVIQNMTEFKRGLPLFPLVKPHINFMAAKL
CRFR2-BP ag: CRF-BP/CRF-R2 complex agonism; activation, % at 13.2 µM; 350,000 compounds, 0.46% hits; HEK293 CRF-R2/CRF-BP, calcium dye fluorescence (FLIPR); percent of saturating CRF peptide response;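 active = activation of at least 50%, plus an integration ratio under a set limit after plate pattern correction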;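 note: plate controls were neutral control wells without compound for no effect and CRF at EC100 for full effect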
cardiac RTF act: increases calcium sensitivity of human cardiac regulated thin filaments. 340,000 compounds, 0.24% hits. IANBD-labeled TnC RTF fluorescence at EC20 calcium; 0% EC20 calcium, 100% full calcium. activation, % at 7.2 µM. AID 493008. P19429+P45379;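 active = activation above the mean over all tested compounds plus 3 SD, cut at about 30% in these data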;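 note: rise in fluorescence read as greater calcium sensitivity of cardiac thin filaments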
IDE inh: inhibitors of human insulin-degrading enzyme in cells; P14735; HEK cells, FAbetaB cleavage, fluorescence polarization; inhibition, % at 5.59 µM; 320,000 compounds, 0.41% hits; AID 434962;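 active = percent inhibition above the average of all tested compounds plus 3 SD, set per screening campaign, cut at about 16% in these data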;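 note: IDE supplied by intact live HEK cells; FP after avidin binding of uncleaved biotin substrate so inhibition keeps polarization high; 0% = DMSO wells and 100% = 60 µM reference IDE inhibitor Ii1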
RTF Ca sens inh: cardiac RTF calcium desensitization | IANBD-labeled cardiac RTF, Ca2+ fluorescence | inhibition, % at 7.15 µM | 340,000 compounds, 0.12% hits;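 active = inhibition above the mean inhibition of all tested compounds plus 3 SD, cut at about 17% in these data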;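 note: assay run at fixed EC70 calcium of 1.6 mM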
An asterisk follows results filed as active; · = not tested or not shown.

SMILES	CRFR2-BP antag	IDE act	CRFR2-BP ag	cardiac RTF act	IDE inh	RTF Ca sens inh
CC(=O)c1cc(C)c(OC(=O)c2ccccc2)c(C)c1	5	4	0	-2	·	-2
C[C@H](CO)N1C[C@H](C)[C@@H](CN(C)C(=O)Nc2ccc3c(c2)OCO3)Oc2c(NC(=O)Cc3ccccc3)cccc2C1=O	-4	2	2	-1	-4	4
O=c1[nH][nH]cc1C=Nc1ccc(Cl)cc1	72*	4	-1	-6	5	-1
CS(=O)(=O)Oc1ccc2c(c1)O/C(=C\c1cccc([N+](=O)[O-])c1)C2=O	-1	5	-2	-3	·	-4
CCN(CC)C(=O)C(=O)c1cccn1-c1c(Cl)cccc1C#N	11	-4	-1	4	-1	6
Cc1ccc(CC(=O)NCc2cccnc2)cc1	·	·	·	·	-12	·
Cc1ccc(C(=O)COC(=O)CCN2C(=O)C3C4C=CC(C5CC45)C3C2=O)cc1 (stereo unspecified)	91*	5	-3	5	9	0
COc1[nH]c(/N=C/c2ccccc2)c(C#N)c1C#N	-4	4	22	106*	-5	-175
CC(C)(C)c1ccc(C(=O)NCC(=O)NCC(C)(C)N2CCOCC2)cc1	3	2	5	1	·	5
COc1ccc(S(=O)(=O)N(C(C)=O)c2ccc3oc(=O)sc3c2)cc1	-8	-19	-1	6	25*	-6
CC(=O)C1=C(O)C(=O)N(c2nccs2)C1c1ccccc1 (stereo unspecified)	94*	-3	-3	-2	1	-5
O=C(CCc1ccccc1)NNC(=S)NC(=O)c1ccccc1	20	1	80*	6	-2	1
CN(C(=O)CSc1n[nH]c(-c2cccs2)n1)C1CCS(=O)(=O)C1 (stereo unspecified)	-3	-1	3	0	1	-5
O=C(Cn1nc(Cl)nc1Cl)Nc1ccccc1	61*	4	-1	-3	2	-8
COc1cccc(C(=O)/C=C/Nc2ccc(S(=O)(=O)Nc3onc(C)c3C)cc2)c1	23	6	0	-6	0	6
O=c1c2ccc(Cl)cc2nc(-c2ccc([N+](=O)[O-])cc2)n1O	15	2	59*	5	-1	1
C#CCOCCOCCOCCNc1nc(N2CCN(C(=O)CCCCCCCCCCNC(=O)[C@H]([C@@H](C)CC)n3cc(CCCCN=C(N)N)nn3)CC2)nc(N2CCN(C(=O)CCCCCCCCCCNC(=O)[C@H](CO)n3cc(CCCCCN)nn3)CC2)n1	-189	40*	76*	-4	4	11
Cc1nnc(N)s1	-16	3	3	3	-1	-5
CNC(=O)CC1C(=O)N(c2ccc(OC)cc2)C(=S)N1NC(=O)c1cccc(F)c1 (stereo unspecified)	0	·	0	·	5	·
Cc1cccc(C(=O)Nc2scc(-c3ccc(Br)cc3)c2C(=O)O)c1	50*	0	1	-11	4	-4
Cc1occc1C(=O)NNC(=O)COc1ccc(Br)cc1Br	-15	-2	-2	4	0	13
COc1cccc(CN2CC(C(=O)NCc3ccc(Cl)s3)CCC2=O)c1 (stereo unspecified)	63*	2	1	-4	·	4
COc1ccccc1/C=C/C=C1\Oc2c(ccc(O)c2CN(C)C)C1=O	-33	-17	41	107*	10	-147
Cc1ccc(C2(C)CC(C)(C)N(C(=O)CSc3nnc(C)s3)c3ccccc32)cc1 (stereo unspecified)	115*	4	-2	-9	7	-5
COc1ccc([N+](=O)[O-])cc1NC(=O)C1CCCO1 (stereo unspecified)	-20	-3	1	-2	-1	-10
SMILES	CRFR2-BP antag	IDE act	CRFR2-BP ag	cardiac RTF act	IDE inh	RTF Ca sens inh
S=C(Nc1ccc2c(c1)OCO2)Nc1ccccc1Cl	76*	0	1	2	2	1
CC(C)(C)c1cc(C(=O)O)nn1-c1ccccc1	68*	-2	0	5	-2	-3
Cc1ccc(N(Cc2ccc([N+](=O)[O-])cc2)C(=O)c2ccco2)cc1	62*	0	-4	5	2	-2
Cc1cccn2c(=O)c(/C=C3\SC(=S)NC3=O)c(NCCCN3CCOCC3)nc12	-46	-9	40	18	14	-27
COc1ccc(C(=O)Nn2c(SCC(=O)NC3CCCCC3)nc3ccccc3c2=O)cc1	75*	4	8	6	4	-1
O=C(C[C@H]1C/C=C\CC[C@@H](Cc2ccc(F)cc2)C(=O)OC[C@H]2CCCN2C1=O)N[C@@H](CO)Cc1ccccc1	-7	4	4	-5	5	-8
COc1cc(Cl)c(C)cc1NC(=O)CSc1ccc(C)cc1	50*	-3	0	-1	3	-7
CC(C)[C@H](NC(=O)OCc1ccccc1)C(=O)N[C@@H](Cc1c[nH]c2ccccc12)C(=O)O	-1	3	0	8	-3	4
CCCCCN1C=CC=C/C1=C\C=C(C#N)C#N	-22	·	19	·	16	·
O=C(OCc1ccc2c(c1)OCO2)c1ccc(S(=O)(=O)N2CCCC2)cc1	114*	3	1	-7	-3	-9
O=C(NC(=S)Nc1ccccc1)c1ccc(-c2ccccc2)cc1	-21	-1	3	-3	-4	-15
O=C(NCCCO)C(=O)c1c(-c2ccccc2)cc2ccccn12	1	2	-1	5	8	3
Cc1cc(C)cc(NC(=O)c2nnn(Cc3cc(C)ccc3C)c2N)c1	-75	-5	54*	-6	2	-1
O=C(NC1CCCC1)c1sc(=S)n2c1[nH]c(=O)c1ccccc12	30	0	87*	0	3	5
COc1ccc(C(C(=O)NC2CCCC2)N(C(=O)c2ccoc2C)c2cc(C)cc(C)c2)cc1 (stereo unspecified)	83*	4	0	0	-4	5
COc1ccc(CCNC(=O)C(CCC(N)=O)NS(=O)(=O)c2ccc(Cl)cc2)cc1OC (stereo unspecified)	6	6	1	-1	0	-3
Cc1cc(C)cc(N(C(=O)c2nsc(Cl)c2Cl)C(C(=O)NC2CCCC2)c2ccc(O)cc2)c1 (stereo unspecified)	73*	5	-2	-5	-1	-1
N#Cc1cc(C(=O)c2ccccc2O)cn(-c2ccc(Cl)cc2)c1=O	-13	·	53*	·	13	·
COc1cccc(-n2c([S-])c(C(=O)Nc3ccc(S(=O)(=O)N4CCOCC4)cc3)[n+]3cc(C(N)=O)ccc23)c1	-2	-2	2	8	-5	-11
